Pf Dd2 inh: P. falciparum Dd2 growth inhibition. SYBR Green, 72 h; stronger effect = lower value. activity change, % at 10 µM. actives 2.3% (n = 94,000); in the data active = activity change below about -80%; inconclusive = no clear call, values can overlap the other calls
T cruzi growth-1: T. cruzi proliferation inhibition. actives 5.9% (n = 77,000). inhibition, % at 8.34 µM. AID 624255. T. cruzi beta-gal in NIH3T3, GalScreen luminescence, 90 h;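 active = mean inhibition above about 93%, with at least 55% of replicates each passing it, limit read from the data, passing the limit was not always enough; inconclusive = only one of those two conditions holds; inactive = neither condition holds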
C diff HTS: blocks growth of Clostridium difficile | Clostridium difficile clinical isolate growth, OD600, 24 h; stronger effect = lower value | growth activity, negative = inhibition, % at 16 µg/mL (by protocol) | actives 0.25% (n = 86,000);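 active = mean growth activity at or below -80% and every replicate also at or below -80%; inconclusive = mean at or below -80% but some replicate above -80%; inactive = mean growth activity above -80%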
T cruzi growth-2: Trypanosoma cruzi proliferation inhibition; shares compounds with T cruzi growth-1; T. cruzi beta-gal in NIH3T3, GalScreen luminescence, 90 h; inhibition, % at 8.35 µM; actives 72% (n = 5,600); AID 651739;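 active = mean replicate inhibition above about 95% and at least 55% of replicates individually reaching it, limit read from the data; inconclusive = only one of the two criteria is met; inactive = neither criterion is met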
T cruzi growth-3: Trypanosoma cruzi proliferation inhibition | actives 21% (n = 5,600) | inhibition, % at 2.09 µM | shares compounds with T cruzi growth-1 | AID 651740 | T. cruzi beta-gal in NIH3T3, GalScreen luminescence, 90 h;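 active = mean inhibition above about 95%, with at least 55% of replicates also reaching it, limit read from the data; inconclusive = meets just one of the two conditions; inactive = meets neither condition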
NIH3T3 tox: kills mouse NIH/3T3 fibroblasts; AID 651742; cytotoxicity (signal decrease), % at 8.35 µM; actives 14% (n = 5,600); NIH/3T3 viability, CellTiter-Glo ATP luminescence, 90 h; shares compounds with T cruzi growth-1;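 active = mean signal decrease across replicates above about 35% based on untreated-well scatter, with enough replicates individually passing, limit read from the data; inconclusive = no rule stated though some were filed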
NIH3T3 tox 2: NIH/3T3 (mouse) viability loss; inhibition, % at 24.9 µM; actives 56% (n = 5,600); NIH/3T3 viability, CellTiter-Glo ATP luminescence, 90 h; shares compounds with T cruzi growth-1;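 active = mean loss of cell viability signal at or above a set limit, and enough replicates individually reaching it; inconclusive = meets only the mean limit or only the replicate share; inactive = meets neither condition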
Of the large screens only hits and unclear results are named; the others gave an inactive call (follow-up assays come after a bar, where shown). This is a sample that favours compounds with a hit; in the whole collection about 6.7% have one here.

N#C[C@@H]1[C@H](c2ccc(C3=CCCCC3)cc2)[C@H](CO)N1C(=O)NC1CCCCC1	T cruzi growth-1 107 | T cruzi growth-2 104 | T cruzi growth-3 inactive | NIH3T3 tox inactive | NIH3T3 tox 2 44
CN1[C@@H]2c3ccc(-c4ccc(F)cc4)c(=O)n3C[C@@H]2[C@@H](CO)[C@@H]1C(=O)Nc1ccccc1	T cruzi growth-1 active (no result: Pf Dd2 inh) | T cruzi growth-2 inactive | T cruzi growth-3 inactive | NIH3T3 tox inactive | NIH3T3 tox 2 inactive
CNC[C@H]1Oc2ccc(NS(=O)(=O)c3cn(C)cn3)cc2CC(=O)N([C@H](C)CO)C[C@@H]1C	none
C/C=C/c1ccc([C@@H]2[C@@H](C#N)N(c3ncc(CC)s3)[C@@H]2CO)cc1	T cruzi growth-1 inconclusive | T cruzi growth-2 100.8 | T cruzi growth-3 107.0 | NIH3T3 tox inactive | NIH3T3 tox 2 38.0
C[C@H](CO)N1C[C@H](C)[C@H](CN(C)Cc2ccncc2)Oc2cc(C#CCN(C)C)ccc2S1(=O)=O	none
C[C@H](CO)N1C[C@H](C)[C@@H](CN(C)Cc2ccc(Cl)c(Cl)c2)Oc2c(NC(=O)Nc3ccc4c(c3)OCO4)cccc2C1=O	none (no result: C diff HTS)
COc1ccccc1-c1ccc2c(c1)O[C@@H](CN(C)S(=O)(=O)c1ccc(F)cc1)[C@@H](C)CN([C@H](C)CO)S2(=O)=O	T cruzi growth-1 106.0 | T cruzi growth-2 99.2 | T cruzi growth-3 inactive | NIH3T3 tox inconclusive | NIH3T3 tox 2 64.2
CCC(=O)N(C)C[C@@H]1Oc2ncc(-c3ccc(F)cc3)cc2C(=O)N([C@H](C)CO)C[C@@H]1C	none
CN(C)C(=O)c1cccc(-c2ccc([C@@H]3[C@H]4CN(C(=O)C5CCCC5)CCCCN4[C@H]3CO)cc2)c1	none
O=C(Nc1cccc(Cl)c1)N[C@@H]1CC[C@H](CCNC(=O)C2CCOCC2)O[C@H]1CO	none
Cc1ccccc1-c1cnc2c(c1)C(=O)N([C@@H](C)CO)C[C@@H](C)[C@@H](CN(C)C(=O)c1cccnc1)O2	none (no result: Pf Dd2 inh)
Cc1ccc(S(=O)(=O)Nc2ccc3c(c2)C(=O)N([C@@H](C)CO)C[C@@H](C)[C@@H](CN(C)S(C)(=O)=O)OCCCC[C@@H](C)O3)cc1	none
C[C@@H](NC(=O)[C@@H]1[C@@H](CO)[C@@H]2Cn3c(cccc3=O)[C@H]1N2C(=O)C1CCC1)c1ccccc1	none (no result: Pf Dd2 inh)
COc1ccc(NC(=O)Nc2ccc3c(c2)C(=O)N([C@H](C)CO)C[C@@H](C)[C@@H](CN(C)S(=O)(=O)c2ccc(OC)cc2)OCCCC[C@H](C)O3)cc1	none
COCC#Cc1ccc2c(c1)O[C@@H](CN(C)Cc1ccc3c(c1)OCO3)[C@H](C)CN([C@@H](C)CO)S2(=O)=O	none (no result: T cruzi growth-1)
COc1cccc(S(=O)(=O)N(C)C[C@H]2OCc3cn(nn3)CCCC(=O)N([C@H](C)CO)C[C@@H]2C)c1	T cruzi growth-1 inconclusive | T cruzi growth-2 inactive | T cruzi growth-3 inactive | NIH3T3 tox inactive | NIH3T3 tox 2 inactive
COCC(=O)N(C[C@@H]1N[C@@H](CO)[C@@H]1c1ccc(C2=CCCCC2)cc1)C(C)C	none
COc1cccc(C#Cc2ccc([C@H]3[C@H](C#N)N(C(=O)C4CCC4)[C@H]3CO)cc2)c1	T cruzi growth-1 96.8 | T cruzi growth-2 95.5 | T cruzi growth-3 inactive | NIH3T3 tox inactive | NIH3T3 tox 2 62.6
CCCNC(=O)N1CC2(C1)CN(S(C)(=O)=O)[C@@H](CO)c1c2c2ccc(OC)cc2n1C	none (no result: T cruzi growth-1)
C[C@@H]1CN([C@@H](C)CO)C(=O)Cc2cc(NC(=O)c3ccncc3)ccc2O[C@H]1CN(C)Cc1ccc(Oc2ccccc2)cc1	T cruzi growth-1 104.9 | T cruzi growth-2 104.8 | T cruzi growth-3 inactive | NIH3T3 tox inactive | NIH3T3 tox 2 102.8
CO[C@@H]1CN(C)C(=O)c2cc(NC(=O)NC(C)C)ccc2OC[C@@H](C)N(C)C[C@H]1C	none
C[C@H](NC(=O)[C@H]1[C@H](CO)[C@H]2Cn3c(cccc3=O)[C@@H]1N2C(=O)C1CCC1)c1ccccc1	none (no result: Pf Dd2 inh)
C[C@H]1CN([C@@H](C)CO)S(=O)(=O)c2ccc(C#Cc3ccccc3)cc2O[C@@H]1CN(C)C	T cruzi growth-1 101.5 | T cruzi growth-2 105.1 | T cruzi growth-3 inactive | NIH3T3 tox inactive | NIH3T3 tox 2 103.4
Cc1ccc(-c2ccc3c(c2)O[C@@H](CN(C)C(=O)Nc2ccc(F)cc2)[C@@H](C)CN([C@H](C)CO)S3(=O)=O)cc1	T cruzi growth-1 122 | T cruzi growth-2 108 | T cruzi growth-3 inactive | NIH3T3 tox 55 | NIH3T3 tox 2 45
CCCNC(=O)[C@@H]1[C@@H](CO)[C@@H]2Cn3c(ccc(-c4cccc(F)c4)c3=O)[C@H]1N2CCC	none
O=C(C1CC1)N1CC[C@@H]2[C@H]1c1cc(C#Cc3ccc(F)cc3)ccc1N[C@@H]2CO	none
O=S(=O)(N[C@@H]1CC[C@H](CCn2cc(-c3cccc(F)c3)nn2)O[C@H]1CO)c1ccc(F)cc1	none (no result: Pf Dd2 inh, T cruzi growth-1)
COc1ccc(-c2cn(CC[C@H]3CC[C@@H](NC(=O)NC(C)C)[C@@H](CO)O3)nn2)cc1	none
CCCNC(=O)Nc1ccc2c(c1)OC[C@H](C)N(CCC(F)(F)F)C[C@@H](C)[C@H](OC)CN(C)C2=O	none (no result: C diff HTS)
CCS(=O)(=O)N1CC2(CN[C@H](CO)c3c2c2ccc(OC)cc2n3C)C1	none (no result: T cruzi growth-1, C diff HTS)
O=S(=O)(N[C@H]1CC[C@@H](CCn2cc(-c3cccc(F)c3)nn2)O[C@H]1CO)c1ccc(Cl)cc1	T cruzi growth-1 111 (no result: C diff HTS) | T cruzi growth-2 inactive | T cruzi growth-3 inactive | NIH3T3 tox inactive | NIH3T3 tox 2 inactive
COc1ccc2c3c(n(C)c2c1)[C@@H](CO)N(C(=O)C1CCCCC1)CC31CCN(C(=O)Nc2cccc(F)c2)CC1	none (no result: T cruzi growth-1, C diff HTS)
CCC(=O)Nc1ccc2c(c1)C(=O)N(C)C[C@H](OC)[C@@H](C)CN(Cc1ccccc1)[C@H](C)CO2	none (no result: C diff HTS)
COc1ccccc1-c1ccc2c(c1)O[C@@H](CN(C)S(=O)(=O)c1ccc(F)cc1)[C@@H](C)CN([C@@H](C)CO)S2(=O)=O	T cruzi growth-1 102.8 | T cruzi growth-2 109.1 | T cruzi growth-3 inactive | NIH3T3 tox 49.9 | NIH3T3 tox 2 45.4
C[C@@H]1CCCCO[C@@H](CN(C)S(=O)(=O)c2ccc(F)cc2)[C@H](C)CN([C@@H](C)CO)C(=O)c2cc(NC(=O)Nc3ccc(C(F)(F)F)cc3)ccc2O1	T cruzi growth-1 100 (no result: C diff HTS) | T cruzi growth-2 109 | T cruzi growth-3 114 | NIH3T3 tox inactive | NIH3T3 tox 2 inactive
C[C@@H]1CCCCO[C@H](CN(C)Cc2ccccc2)[C@H](C)CN([C@@H](C)CO)C(=O)c2cc(NC(=O)NC3CCCCC3)ccc2O1	T cruzi growth-1 inconclusive | T cruzi growth-2 100 | T cruzi growth-3 inactive | NIH3T3 tox inactive | NIH3T3 tox 2 100
OC[C@H]1[C@H](c2ccc(C#CC3CC3)cc2)[C@@H]2CN(CCC(F)(F)F)CCCCN12	none

Screens: PubChem BioAssay, Broad Institute
